The assay addresses Carbonic anhydrase 2 (Homo sapiens) (UniProt P00918). As to the kind of experiment: compounds binding carbonic anhydrase 2 – biochemical, small-molecule microarray, Alexa647-labelled CAII, profiling panel (AID 1122). The note with it: CAII-A647 binding fluorescence, higher = more signal.
`O=C(CS)NCCCCCCNC(=O)[C@H]1C[C@H]2C(=O)N[C@@H](Cc3ccccc3)C(=O)N2[C@H]1c1ccc(O)cc1` registered a composite z-score of 0.557. For `O=C1C2C=CC(C(O)c3ccccc3)N(Nc3ccccc3F)C2C(=O)N1c1ccccc1` (stereo not given), the composite z-score worked out at 0.811. The compound `CC(C)(C)N1CC=CC23O[C@@H]4C=CCOC(=O)[C@@H]4[C@H]2C(=O)N(CCCCCCO)[C@@H]3C1=O` (stereo not given in full) registered a composite z-score of 0.879. As for `CCCCO[C@H]1C[C@H]2C(I)=C[C@@H]1C(=O)[C@]21CO1`, the figure is -0.302; as for `C=CCOC(=O)[C@H]1[C@@H]2C(=O)O[C@@H](c3ccccc3)[C@@H](c3ccccc3)N2[C@@H](c2ccc(OCCOC(=O)[C@@H]3C[C@@H]4C(=O)N5CCC[C@H]5C(=O)N4[C@@H]3c3ccc(O)cc3)cc2)[C@]12C(=O)Nc1ccc(I)cc12`, 0.0118; as for `C=CCOC(=O)[C@H]1[C@@H]2C(=O)O[C@@H](c3ccccc3)[C@@H](c3ccccc3)N2[C@@H](c2ccc(OCCOC(=O)[C@H]3C[C@H]4C(=O)N[C@@H](CCCCNC(C)=O)C(=O)N4[C@H]3c3ccc(O)cc3)cc2)[C@]12C(=O)Nc1ccccc12`, 0.634. The figure for `CCOc1cc(C(O)C2C=CC3C(=O)N(C)C(=O)C3N2Nc2ccccc2)ccc1O` (stereo not given) is 0.827; for `C#CCN([C@@H](Cc1ccc(O)cc1)C(=O)OC)[C@@H](/C=C/C1CC1)[C@H](O)Cc1ccccc1` it is -0.303. The figure for `O=c1n(-c2ccccc2)c(=O)n2n1CC(COc1ccccc1)=C([C@H](O)CCc1ccccc1)[C@@H]2CO` is -0.241. `CC(=O)NCCCC[C@@H]1NC(=O)[C@H]2C[C@@H](C(=O)NCCCC[N+](C)(C)C)[C@@H](c3cccc(OCCO)c3)N2C1=O` registered a composite z-score of 0.704.

These data come from PubChem BioAssay.
